Assay outcomes (PubChem BioAssay)
Only some compounds are listed: those with a hit (about 1.1% of all), similar ones and a draw of the others.
HEK293 viab: counter-screen for SNCA expression inhibitors: cell viability. Potency, µM (titrated, usually from 57.1 µM), inactives show at the top dose activity change, negative = cytotoxicity, usual class: cytotoxic. 150,000 tested, 0.12% active. HEK-293-SNCA-luc viability, GF-AFC fluorescence, 24 h. AID 1671193;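 also: potency is read from the fitted curve at half-maximal effect; 0% = DMSO-treated cells and -100% = medium-only wells without cells; nearly all actives have a fitted effect of over 30% in size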
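HEK-293-SNCA-luc cells (1500/well) plated 24 h, then exposed 24 h to a dilution series; GF-AFC added 30 min at 37C, fluorescence 405/540 nm; normalised to medium-only and DMSO wells, Hill fit.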
SNCA expr inh: reduces expression of the alpha-synuclein gene. HEK-293 SNCA-luciferase knock-in, luminescence, 24 h. Potency, µM (series often up to 57.2 µM), for the others: at the top dose activity change, negative = inhibition, actives largely listed as inhibitors. 140,000 tested, 0.17% active. AID 1671194;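 also: potency is read from the fitted curve at half-maximal effect; plate controls were DMSO cells for no effect and cell-free wells for full effect; nearly all actives have a fitted effect of over 45% in size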
IP6K1 inh: inhibitors of human IP6K1; Q92551; IP6K1 kinase, ADP-Glo luminescence, 2 h; hits give low values; activity change, % (series mostly up to about 58 µM); 140,000 tested, 0.81% active; in the data active = activity change below about -25%
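ADP-Glo luminescence measures ADP made by human IP6K1 during a 2 h RT reaction with ATP/IP6 (mix at 1.3 mM/130 uM); top library doses 57.5 and 19.1 uM final.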
GPT2 inhibitor: blocks human glutamate pyruvate transaminase 2; Q8TD30; Recombinant GPT2, coupled pyruvate oxidase/HRP Amplex Red fluorescence; Potency, µM (series often up to 57.7 µM), inactives show at the top dose activity change, negative = inhibition, usual class: inhibitors; 100,000 tested, 0.25% active; AID 1671188; also: potency is read from the fitted curve at half-maximal effect; nearly all actives have a fitted effect of over 60% in size
Target sequence (Q8TD30 whole entry, looked up): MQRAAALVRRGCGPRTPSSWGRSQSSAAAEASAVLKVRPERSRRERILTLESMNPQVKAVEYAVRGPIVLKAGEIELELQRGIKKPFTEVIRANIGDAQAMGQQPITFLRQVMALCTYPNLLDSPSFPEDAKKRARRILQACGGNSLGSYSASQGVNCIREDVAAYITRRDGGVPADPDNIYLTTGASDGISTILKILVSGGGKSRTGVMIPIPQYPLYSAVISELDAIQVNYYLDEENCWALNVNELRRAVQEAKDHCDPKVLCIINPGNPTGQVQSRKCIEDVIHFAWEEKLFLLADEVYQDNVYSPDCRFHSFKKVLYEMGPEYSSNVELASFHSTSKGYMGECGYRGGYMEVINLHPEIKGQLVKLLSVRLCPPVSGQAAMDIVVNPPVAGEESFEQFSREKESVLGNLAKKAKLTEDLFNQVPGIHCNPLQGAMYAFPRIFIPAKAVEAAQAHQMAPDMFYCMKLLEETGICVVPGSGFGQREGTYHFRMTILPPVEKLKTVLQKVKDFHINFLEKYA
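Recombinant GPT2 (10ng/uL) with 250uM a-KG and 2mM L-alanine, 30 min at room temperature, in HEPES pH 7.5 buffer. Pyruvate detected by pyruvate oxidase/HRP/Amplex Red fluorescence after 30 min in the dark; AOA (50uM) as positive control.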
IP6K1 inh cnf: human IP6K1 inhibition, confirmatory | shares compounds with IP6K1 inh | recombinant IP6K1 kinase, ADP-Glo luminescence, 2 h | Potency, µM (series often up to 49 µM), inactives show top-dose activity change, negative = inhibition, actives largely listed as inhibitors | 1,200 tested, 13% active | AID 1645852; also: potency is read from the fitted curve at half-maximal effect; nearly all actives have a fitted effect of over 65% in size
An asterisk follows results filed as active; i = inactive; ? = inconclusive; / = no result shown; [ ] = another dose, or the depositor's remark. Unless noted, calls follow the shape of the dose curve; as a rule, active = well fitted curve in the direction sought with a large enough effect; inconclusive = small, poorly fitted or top-dose-only effect, or another doubt; inactive = no such curve, though single readings can be large; an effect the other way counts as inactive or inconclusive. Unless noted, % is scaled to controls: 0 for no effect and ±100 for the full control effect.

SMILES	HEK293 viab	SNCA expr inh	IP6K1 inh	GPT2 inhibitor	IP6K1 inh cnf
Cc1ccc(S(=O)(=O)c2cnc(SCC(=O)Nc3ccc4c(c3)OCCO4)[nH]c2=O)cc1C	12%	8%	-25*	/	?
COCC(=O)N1CCN(c2ccc3nnc(-c4ccccc4)n3n2)CC1	/	/	11	/	/
Cc1ncsc1CN1CCCCC1c1nc(CCOCC2CC2)no1 (stereo unspecified)	2%	-33%	42	i	/
COCCNC(=O)c1ccc2c(=O)n(CCOC)c(SCC(=O)c3c[nH]c4ccccc34)nc2c1	1%	?	-13	/	/
CC(C)c1ccc(CC(=O)N2CCCc3ncc(C(=O)Nc4cccc(Cl)c4)cc32)cc1	?	?	7	3%	/
Nc1nc(OCc2cc(Br)cs2)c2[nH]cnc2n1	-9%	/	-23	i	/
O=C(NCC(F)F)C1CCCCN1Cc1ccc(-c2ccsc2)cc1 (stereo unspecified)	1%	29%	-9	i	/
Oc1ccc(Nc2nc(-c3ccc(Cl)cc3)cs2)cc1	-19%	/	-32*	?	?
Cc1cccc(C(=O)Nc2ccc(N3CCC(CCN4CCOCC4)CC3)c(C(=O)O)c2)c1	0%	?	-11	/	/
Cn1ncc2c(Nc3cccc(F)c3)ncnc21	4%	18%	-28*	/	?
CN1CCOc2c(C(=O)NCc3cccnc3)cc(-c3ccc(N4CCOCC4)cc3)cc21	5%	-24%	-11	-2%	/
Cc1ccc2nc(C(C)NC(=O)c3cnc(-c4ccccn4)[nH]c3=O)[nH]c2c1 (stereo unspecified)	-12%	-16%	-36*	?	?
COCc1ncc(C)n1C1CCN(C(=O)CCc2c[nH]c3ccccc23)C1 (stereo unspecified)	10%	19%	10	-11%	/
Cc1nc(C)n(CCCNC(=O)c2cc(S(N)(=O)=O)ccc2F)n1	2%	6%	22	1%	/
O=C(Oc1ccccc1F)c1nc(SCc2ccccc2F)ncc1Cl	9%	6%	-33*	/	-19%
CCC[C@H]1CN(C(=O)c2ccccc2Cc2ccc(C)cc2)C[C@@H]1N	-2%	11%	-26*	i	-6%
O=C1c2ccccc2-[n+]2ccc3c([nH]c4ccccc43)c21	?	3µM*	/	0.27µM*	-24%
Cc1cccc(Cn2c(=O)n(CCCCC(=O)NCc3ccc4c(c3)OCO4)c(=O)c3ccccc32)c1	1%	-30%	2	/	/
Cc1cc(C)c(NC(=O)Cn2c(=O)n(Cc3ccccc3)c(=O)c3c(C)c(C(=O)N(C)C)sc32)c(C)c1	2%	-12%	23	/	/
COc1cccc(CNC(=O)c2nn(C)c3c2CSc2ccccc2-3)c1	-1%	-4%	-32*	/	?
CCOc1ccc(C2CC(=O)NC(NC(=O)c3ccc(C)cc3)=N2)cc1 (stereo unspecified)	2%	0%	0	/	/
CC(=O)Nc1ccc(NC(=O)c2csnn2)cc1	7%	?	-5	/	/
COc1ccccc1N1CCN(S(=O)(=O)c2ccc(F)c(C(=O)Nc3ccc(C)c(F)c3)c2)CC1	0%	-14%	-28*	/	3%
CC(C)NC(=O)c1cc(-c2cccc(F)c2)nc2c1cnn2C	/	/	11	/	/
O=C1OC2(c3ccccc31)c1cc(Br)c(O)c(Br)c1Oc1c2cc(Br)c(O)c1Br	-12%[23.9 µM]	-43%[25.6 µM]	-69*	1%	3.3µM*
COc1cc(C2c3c(oc4cc(C)c(C)cc4c3=O)C(=O)N2CCCN2CCOCC2)ccc1O (stereo unspecified)	-9%	7%	37	/	/
COc1ccc(CN(C)Cc2ccoc2)cc1OCC(O)CN1CCCCC1 (stereo unspecified)	-27%	-8%	-38*	i[11.5 µM]	-11%
Cc1ccc(-c2ncc(C(=O)N3CCC(Nc4ncccn4)CC3)c(=O)[nH]2)cc1	17%	-19%	5	0%	/
O=C(NCC(O)CO)c1ccncc1Nc1ccc(I)cc1F (stereo unspecified)	2%	/	5	i	/
